# Test results published in PubChem BioAssay (NCATS).
# Results filed as inconclusive are left out. Active and inactive are the calls of the source. The call rests on the fitted dose curve.
# Experiment: Primary qHTS to identify inhibitors of SARS-CoV-2 cell entry (AID 1645846); further: nearly all actives have a fitted effect of over 45% in size
# Settings: SARS-CoV-2 pseudovirus cell entry assay, luminescence; activity change, negative = inhibition: at 57.1 µM (top of the series) unless noted
# How it was run: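 HEK293 cells stably expressing human ACE2, pre-treated 1 h with compound, then infected with MLV particles pseudotyped with Wuhan-Hu-1 spike (C-terminal 19-aa truncation). Luciferase luminescence after 48 h at 37 °C, normalised to spike PP and bald PP.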
# Potency means the concentration at half of the fitted maximal effect.
Structure (SMILES),Potency,"activity change, negative = inhibition"
Nc1nc(OCc2cc(Br)cs2)c2[nH]cnc2n1,inactive,–
CN1C(N)=N[C@](C)(c2cc(NC(=O)c3ccc(F)cn3)ccc2F)CS1(=O)=O,–,-0.893%
CCc1cc2c(c(OCC(F)(F)F)c(C(=O)NC3CCN(C(=O)CO)CC3)n2C)c(=O)n1CC(=O)c1ccccc1,–,-53.6%
NC(CC1c2ccccc2Oc2ccccc21)(C(=O)O)C1CC1C(=O)O (stereo not given),–,4.33%
CC(C)(CO)n1cc(C(=O)c2cncc(NC(=O)Cc3ccc(Cl)cn3)c2)c2cnc(N)nc21,inactive,–
O=C(NOCC(O)CO)c1ccc(F)c(F)c1Nc1ccc(I)cc1F (stereo not given),–,-21.5%
[2H]c1nc(C)nc([2H])c1-c1cc(NC[C@@H](C)c2cccc3c(C(=O)NC)ccnc23)ncn1,–,0.426%
Cc1ccc(NC(=O)c2ccc(CN3CCNCC3)cc2)cc1Nc1nccc(-c2cccnc2)n1,–,-27.5%
COc1c(Nc2ncc(Cl)c(N[C@H]3[C@H](C(N)=O)[C@@H]4C=C[C@@H]3C4)n2)ccc2c1CCC(N1CCOCC1)CC2 (stereo not given in full),–,-55.4%
CC1(C)O[C@@H]2C[C@H]3[C@@H]4CCC5=CC(=O)C=C[C@]5(C)[C@H]4[C@@H](O)C[C@]3(C)[C@]2(C(=O)CO)O1,–,4.23%
CCOc1cc(C(=O)N2CCC(N3CCN(C)CC3)CC2)ccc1Nc1ncc2c(n1)N(C1CCCC1)c1ccccc1C(=O)N2C,25.1 µM (active),–
C[C@]12CC[C@H](O)CC1=CC[C@@H]1[C@@H]2CC[C@]2(C)C(c3cccnc3)=CC[C@@H]12,inactive,–
Cc1onc(-c2ccc(F)cc2)c1COc1ccc(C(=O)N2CCS(=O)(=O)CC2)cn1,–,-25.8%
C/C=C/C[C@@H](C)C(=O)[C@H]1C(=O)N[C@@H](C(C)C)C(=O)N(C)CC(=O)N(C)[C@@H](CC(C)C)C(=O)N[C@@H](C(C)C)C(=O)N(C)[C@@H](CC(C)C)C(=O)N[C@@H](C)C(=O)N[C@H](C)C(=O)N(C)[C@@H](CC(C)C)C(=O)N(C)[C@@H](CC(C)C)C(=O)N(C)[C@@H](C(C)C)C(=O)N1C,–,-14.4% [at 27.1 µM]
O=C(O)[C@H](CC(=O)N1C[C@H]2CCCC[C@H]2C1)Cc1ccccc1,–,-3.3%
COc1ccccc1C(=O)Nc1cc2c(cc1N1CCCC1)n(C)c(=O)n2C,–,-27%
COc1cc2nccc(Oc3ccc(NC(=O)c4cn(C(C)C)c(=O)n(-c5ccc(F)cc5)c4=O)cc3F)c2cc1OC,inactive,–
CC(C)N(CCCNC(=O)Nc1ccc(C(C)(C)C)cc1)C[C@H]1O[C@@H](n2cc(Br)c3c(N)ncnc32)[C@H](O)[C@@H]1O,35.5 µM (active),–
CC1=C(c2ccc(O)cc2)[C@H](c2ccc(OCCN3CCCCC3)cc2)Oc2cc(O)ccc21,–,-47.4%
CN(C)Cc1ccc(S(=O)(=O)n2ccc(/C=C/C(=O)NO)c2)cc1,–,2%
